For eight compounds, outcome and Potency results are on record in PubChem BioAssay (Tox21).

Test [1] can be described thus: qHTS assay for small molecule agonists of the p53 signaling pathway (AID 651631; calls by dose curve; further: nearly all actives have a fitted effect of over 15% in size). The gist of the method:
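We treat p53RE-bla HCT-116 cells with compounds for 16 h at 37 °C, add LiveBLAzer B/G FRET substrate for 2 h at room temperature, and measure fluorescence intensity.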
Background: In qHTS, concentration-response curves come from the screen itself.

Test [2] can be described thus: qHTS assay for small molecules that induce genotoxicity in human embryonic kidney cells expressing luciferase-tagged ATAD5 (AID 651632). Further: nearly all actives have a fitted effect of over 15% in size. The gist of the method:
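Genotoxicity read-out via ATAD5-luciferase: HEK293T cells, 16 hr compound incubation at 37C, Amplite detection.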

A short description of test [3]: qHTS assay for small molecule agonists of the p53 signaling pathway - cell viability (AID 651633; calls by dose curve;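 further: p53RE-bla HCT reporter cells with a stable beta-lactamase p53 reporter; series mostly up to about 83 µM; nearly all actives have a fitted effect of over 30% in size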). The gist of the method: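 p53RE-bla cells were treated with compound for 16 hours at 37 C. Cytotoxicity was then measured as CellTiter-Glo luminescence after 30 min at room temperature.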
The nature of test [4]: qHTS assay for small molecules that induce genotoxicity in human embryonic kidney cells expressing luciferase-tagged ATAD5 - cell viability (AID 651634; calls by dose curve; further: nearly all actives have a fitted effect of over 25% in size). The gist of the method:
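Live-cell protease activity (CellTiter-Fluor, fluorescence) indicates viability. HEK293T cells with luciferase-tagged ATAD5; 15.5 hr compound treatment at 37C.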

A short description of test [5]: qHTS assay for small molecule disruptors of the mitochondrial membrane potential - cell viability (AID 720634; calls by dose curve; further: nearly all actives have a fitted effect of over 20% in size; further: potency means the concentration at half of the fitted maximal effect). The gist of the method:
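Human hepatoma HepG2 cells were treated for 1 hr with test chemicals, then given m-MPI dye and CellTiter-Glo. Cell viability reflects luminescence proportional to cellular ATP.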

Test [6] is described as follows: qHTS assay for small molecule disruptors of the mitochondrial membrane potential (AID 720635). Further: potency means the concentration at half of the fitted maximal effect. The gist of the method: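 HepG2 cells exposed to compound 1 hr at 37C, then Mito-MPS dye 30 min. Ratio read of aggregate (540/590 nm) versus monomer (490/535 nm) fluorescence.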
A short description of test [7]: qHTS assay to test for compound auto fluorescence at 590 nm (red) in HepG2 cells (AID 720674). The gist of the method:
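HepG2 cells, 2,000 per well in MEM with 10% FBS, attached overnight at 37 C, then got 23 nL compound or DMSO. After 1 hr at 37 C, 5% CO2, red fluorescence was read at 540/590 nm against Rose Bengal sodium as reference.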

Test [8] in a line: qHTS assay to test for compound auto fluorescence at 460 nm (blue) in HEK293 cells (AID 720678). The method in brief:
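HEK293 cells (2,000 per well, medium with 10% dialyzed FBS) attached for 4-5 hr at 37C, then received compound and stood overnight at 37C, 5% CO2. Blue fluorescence was read at Ex/Em 405/460 nm and expressed relative to triamterene.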

Test [9] in a line: qHTS assay to test for compound auto fluorescence at 590 nm (red) in HEK293 cells (AID 720679). The gist of the method:
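HEK293 cells (2,000/well, medium with 10% dialyzed FBS) attached for 4-5 hr at 37C, received 23 nL compound and were incubated overnight at 37C, 5% CO2. Red fluorescence was then read at 540/590nm Ex/Em, referenced to Rose Bengal sodium.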

Test [10] can be described thus: qHTS assay to test for compound auto fluorescence at 535 nm (green) in HEK293 cells (AID 720680).
Test [11] is described as follows: qHTS assay to test for compound auto fluorescence at 460 nm (blue) in HEK293 cell free culture (AID 720681). The gist of the method:
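Compounds were added to cell-free DMEM with 10% FBS and fluorescence read directly. The blue channel used 405 nm excitation and 460 nm emission, with triamterene as the reference fluorophore.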

Test [12] is described as follows: qHTS assay to test for compound auto fluorescence at 535 nm (green) in HEK293 cell free culture (AID 720682). The gist of the method:
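Green-channel intensity (Ex/Em 485/535 nm) was recorded from compound-treated wells containing only DMEM with 10% FBS. Fluorescein provided the equivalency standard.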

Test [13] is described as follows: qHTS assay to test for compound auto fluorescence at 590 nm (red) in HEK293 cell free culture (AID 720683). The gist of the method:
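Cell-free wells of DMEM with 10% FBS received compound, and intrinsic fluorescence was read at excitation/emission 540/590 nm. Values expressed as equivalence to Rose Bengal sodium.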

Test [14] is described as follows: qHTS assay to test for compound auto fluorescence at 590 nm (red) in HepG2 cell free culture (AID 720684). The gist of the method: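 Compound was pinned into wells holding MEM with 10% FBS and no cells, and red fluorescence was read at Ex/Em 540/590 nm. Signal is expressed as auto fluorescence equivalency relative to Rose Bengal sodium.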
A short description of test [15]: qHTS assay to test for compound auto fluorescence at 460 nm (blue) in HepG2 cell free culture (AID 720685). The gist of the method: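 Compound (23 nL) or DMSO pinned into cell-free MEM with 10% FBS; blue fluorescence read at 405/460 nm excitation/emission, expressed as auto-fluorescence equivalency to triamterene.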
The nature of test [16]: qHTS assay to test for compound auto fluorescence at 535 nm (green) in HepG2 cell free culture (AID 720686).
The nature of test [17]: qHTS assay to test for compound auto fluorescence at 460 nm (blue) in HepG2 cells (AID 720687). The method in brief:
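HepG2 cells in MEM with 10% FBS, attached overnight at 37 C, were exposed to compound or DMSO for 1 hr at 37 C, 5% CO2. Blue fluorescence was read at 405/460 nm, with triamterene as reference fluorophore.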

The target in test [18] is Glucocorticoid receptor (Homo sapiens) (UniProt P04150). The test is described as follows: qHTS assay to identify small molecule agonists of the glucocorticoid receptor (GR) signaling pathway (AID 720691; active means well fitted activation curve with a large enough effect in the signal ratio in the repeat runs, not every such curve was filed as active; the % refers to the signal ratio). The method in brief:
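Beta-lactamase reporter activity, read as fluorescence intensity, was measured in GR-bla HeLa cells exposed to compounds for 18 h at 37 C and then loaded with LiveBLAzer B/G FRET substrate for 2 h at room temperature.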

Test [19] has the same target. The test is described as follows: qHTS assay to identify small molecule antagonists of the glucocorticoid receptor (GR) signaling pathway (AID 720692; active means well fitted inhibition curve with a large enough effect in the signal ratio in the repeat runs, not every such curve was filed as active; the % refers to the signal ratio). The method in brief:
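Fluorescence from cleaved LiveBLAzer B/G FRET substrate reports GRE-driven beta-lactamase in HeLa cells; compounds are tested against 5 nM dexamethasone (final) over 18 h at 37 C, substrate incubation 2 h at room temperature.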

Test [20] is described as follows: qHTS assay to test for compound auto fluorescence at 535 nm (green) in HepG2 cells (AID 720675).

Values joined by “and” are separate entries in the source; they are usually repeats but may differ in a detail not shown here. Equal values may be shown once. Results filed as inconclusive are left out. Active and inactive are the calls of the source. Unless noted, the call rests on the fitted dose curve; in most records, active means well fitted curve in the direction sought with a large enough effect in the repeat runs; inconclusive means weak or mixed curves; inactive means no such curve, though single readings can be large; an effect the other way counts as inactive or inconclusive.

Sequence of Glucocorticoid receptor (Homo sapiens) (P04150 whole entry, looked up): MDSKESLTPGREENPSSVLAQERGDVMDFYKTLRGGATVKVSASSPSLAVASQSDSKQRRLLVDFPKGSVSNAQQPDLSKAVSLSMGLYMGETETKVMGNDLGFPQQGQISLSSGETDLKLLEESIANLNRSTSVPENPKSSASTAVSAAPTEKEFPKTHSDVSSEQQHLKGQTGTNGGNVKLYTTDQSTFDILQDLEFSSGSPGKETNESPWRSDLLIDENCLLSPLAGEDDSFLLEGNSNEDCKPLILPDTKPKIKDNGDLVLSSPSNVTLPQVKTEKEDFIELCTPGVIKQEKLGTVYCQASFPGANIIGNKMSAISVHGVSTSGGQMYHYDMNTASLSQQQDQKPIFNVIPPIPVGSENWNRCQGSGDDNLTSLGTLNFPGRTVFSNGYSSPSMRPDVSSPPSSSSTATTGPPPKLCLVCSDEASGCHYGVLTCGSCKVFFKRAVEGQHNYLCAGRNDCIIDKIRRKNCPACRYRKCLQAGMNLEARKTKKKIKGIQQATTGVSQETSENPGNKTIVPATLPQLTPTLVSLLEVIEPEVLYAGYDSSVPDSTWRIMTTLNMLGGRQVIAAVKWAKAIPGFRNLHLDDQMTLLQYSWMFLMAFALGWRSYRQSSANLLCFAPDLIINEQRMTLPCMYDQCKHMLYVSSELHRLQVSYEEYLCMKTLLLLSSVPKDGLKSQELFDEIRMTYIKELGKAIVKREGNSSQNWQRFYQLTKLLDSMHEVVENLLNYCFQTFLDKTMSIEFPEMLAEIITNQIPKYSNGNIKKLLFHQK

Regarding `COCCl`, the outcome in test [1], in test [2], in test [3], in test [4], in [7] and in test [8] was inactive. Moreover, the call in [9], in test [10], in test [11], in [12], in test [13] and in [14] was inactive. Moreover, the result in test [15], in test [16], in test [17] and in test [18] was inactive. Moreover, the Potency result in [5], in test [6] and in test [19] was “inactive” in each case.

Regarding `COC(=O)c1ccccc1C(=O)OC`, the outcome in test [1], in test [2], in [3], in test [4], in test [7] and in [20] was inactive. Besides, the compound was classed as inactive in test [8], in test [9], in test [10], in [11], in test [12] and in test [13]. Also, the result in [14], in test [15], in test [16], in test [17] and in test [18] was inactive. The Potency entry in test [5], in test [6] and in test [19] was “inactive” each time.

Consider `Cn1cc(-c2ccccc2)c(=O)c(-c2cccc(C(F)(F)F)c2)c1`, for which the call in test [1], in test [2], in test [3], in test [4], in [7] and in test [20] was inactive. Besides, the compound was called inactive in test [8], in [9], in test [10], in test [11], in test [12] and in test [13]. The call in [14], in [15], in test [16], in [17] and in test [18] was inactive. For the same compound, the Potency result in test [5], in [6] and in [19] was “inactive” each time.

As for `O=C(NC(=O)c1c(F)cccc1F)Nc1cc(Cl)c(OC(F)(F)C(F)C(F)(F)F)cc1Cl` (configuration not stated), the compound was called inactive in test [1], in test [2], in test [3], in test [4], in test [7] and in [20]. Moreover, the outcome in [8], in test [9], in [10], in test [11], in test [13] and in test [14] was inactive. In addition, the call in [15], in [16], in test [17] and in [18] was inactive. Besides, the Potency is 6.68 µM (active) and 7.7 µM (active) in test [5]; 5.31 µM (active) and 7.7 µM (active) in test [6].

In the case of `Cc1cc(Cl)ccc1O`, the compound was called inactive in test [1], in test [2], in test [3], in test [4], in [7] and in test [8]. Also, the compound was called inactive in test [9], in test [10], in test [11], in [13], in test [14] and in test [15]. Besides, the outcome in test [16], in test [17] and in [18] was inactive. Besides, the Potency result in test [5] and in test [19] was “inactive” in each case. Moreover, the Potency in test [6] is 42 µM (active) and 54.5 µM (active).

For `[N-]=[N+]=[N-]`, the outcome in [1], in [2], in test [3], in test [4], in [7] and in [20] was inactive. For the same compound, the result in [8], in test [9], in test [10], in test [11], in test [13] and in [14] was inactive. Besides, the compound was called inactive in [15], in [16], in test [17] and in test [18]. Also, the Potency entry in test [5], in test [6] and in test [19] was “inactive” in each case.

For `CCC[CH2][Sn]([Cl])([Cl])[Cl]`, the compound was classed as inactive in test [1], in [2], in test [3], in [4], in [7] and in test [20]. The outcome in test [8], in [9], in [10], in test [11], in test [12] and in [13] was inactive. The call in test [14], in test [15], in test [16], in [17] and in [18] was inactive. For the same compound, the Potency result in [5] and in [6] was “inactive” each time.

As for `CC(C)(C)OOC(C)(C)C`, the call in test [1], in test [2], in [3], in test [4], in test [7] and in test [20] was inactive. For the same compound, the call in test [8], in test [9], in test [10], in [11], in test [13] and in [14] was inactive. In addition, the result in test [15], in [16], in [17] and in [18] was inactive. For the same compound, the Potency entry in test [5], in test [6] and in test [19] was “inactive” each time.
